The text below walks through data of PubChem BioAssay (NCI).

Some test systems named below: HCT-15 colon; HT29 colon; SNB-75 CNS; SNB-19 CNS; U251 CNS; PC-3 prostate; SK-MEL-5 melanoma; UACC-62 melanoma; SK-MEL-28 melanoma.
Holding throughout (assay): NCI-60 one-dose screen, 48 h (100 = growth as untreated, 0 = no growth, -100 = all killed)
Details in all cases: 10 µM unless noted

About 83,000 compounds went through this panel and 20% of them were active in at least one assay; those are over-represented in the sample as a whole.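 Results are percent growth after 48 hours of single-concentration exposure. 100 means growth as in untreated cells, lower positive values show inhibition; negative values down to -100 show cell death.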 Unmarked numbers belong to inactive results. The source made the active and inactive calls. The calls were made as follows: active = growth percent below 10; inactive = the rest.

For the molecule `O=C1c2cccc3cccc(c23)C(=O)N1CC#Cc1ccc2c3c(cccc13)C(=O)N(CCN1CCNCC1)C2=O`, the growth is 61.7% with HCT-15 colon; 23.5% in the experiment with HT29 colon; 99.6% with SNB-75 CNS; 86.2% in the experiment on SNB-19 CNS; 56.4% in the experiment with U251 CNS; 85.5% in the experiment with PC-3 prostate. Also, the growth in the experiment on SK-MEL-5 melanoma is 103%; in the experiment with UACC-62 melanoma, 105%; in the experiment with SK-MEL-28 melanoma it was 13.5%.
`C#CCn1c2c(c3ccccc31)C[C@]1(C)[C@H]3CC[C@@H]4[C@@H]5C(=CCC[C@H]5C(=C)C)CC[C@@]4(C)[C@]3(C)CC[C@H]1C2(C)C`: the growth in the experiment with HCT-15 colon was 104%; with HT29 colon, 104%; in the experiment on SNB-75 CNS it was 90.3%; with SNB-19 CNS, 100%; in the experiment on U251 CNS, 106%; in the experiment with PC-3 prostate, 97.3%. For the same molecule, the values for the growth in the experiment on SK-MEL-5 melanoma, with UACC-62 melanoma and in the experiment on SK-MEL-28 melanoma were 100%, 95.2% and 106%, respectively.
For `C=C(C)[C@@H]1CC[C@]2(C(=O)N3CCN(C)CC3)CC[C@]3(C)[C@H](CC[C@@H]4[C@@]5(C)C/C(=C/c6ccc(C(F)(F)F)cc6)C(=O)C(C)(C)[C@@H]5CC[C@]43C)[C@@H]12`, the growth in the experiment with HCT-15 colon was 86.5%; with HT29 colon, 95.7%; in the experiment with SNB-75 CNS it was 80.7%; in the experiment on SNB-19 CNS it was 97.3%; in the experiment on U251 CNS, 87.1%; in the experiment on PC-3 prostate, 78.8%. Further, the values for the growth in the experiment on SK-MEL-5 melanoma, in the experiment on UACC-62 melanoma and with SK-MEL-28 melanoma were 99.1%, 96.3% and 104%, respectively.
For the molecule `O=C1NC(c2ccc(Cl)c(Cl)c2)=C/C1=C\c1ccccc1`, the growth in the experiment with HCT-15 colon was 69%; in the experiment with HT29 colon, 87.7%; in the experiment on SNB-75 CNS it was 63.1%; with SNB-19 CNS, 80%; with U251 CNS, 46.1%; with PC-3 prostate it was 79.2%. Also, the growth with SK-MEL-5 melanoma is 97.3%; in the experiment with UACC-62 melanoma, 86.7%; in the experiment with SK-MEL-28 melanoma it was 104%.
On to `Cc1ccc(-c2ccc(/C=C(\C#N)c3nc(-c4ccco4)cs3)o2)cc1`, for which the growth in the experiment with HCT-15 colon was 69.2%; in the experiment on HT29 colon, 102%; with SNB-75 CNS it was 84.9%; with SNB-19 CNS, 99.6%; in the experiment with U251 CNS it was 98.7%; with PC-3 prostate, 100%. Further, the growth is 87.8% in the experiment on SK-MEL-5 melanoma, 87.5% in the experiment on UACC-62 melanoma and 112% in the experiment with SK-MEL-28 melanoma.
Take `C=C(C)[C@@H]1CC[C@]2(/C=N/Nc3ccncc3)CC[C@]3(C)[C@H](CC[C@@H]4[C@@]5(C)CCCNC(C)(C)[C@@H]5CC[C@]43C)[C@@H]12`: the growth with HCT-15 colon is 68.4%; in the experiment with HT29 colon, 18.6%; in the experiment with SNB-75 CNS, 90.5%; with SNB-19 CNS, 94.7%; with U251 CNS, 67.9%; with PC-3 prostate it was 47.3%. Besides, the growth in the experiment with SK-MEL-5 melanoma was 81.7%; in the experiment with UACC-62 melanoma, 88.1%; in the experiment with SK-MEL-28 melanoma, 95.4%.
Take `O=C(/C=C\c1ccc2c(c1)OCO2)/C=C/c1ccc2c(c1)OCO2`: the growth is 11% in the experiment on HCT-15 colon; 32.1% in the experiment with HT29 colon; 75.7% with SNB-75 CNS; 68.9% with SNB-19 CNS; 19.4% in the experiment with U251 CNS; 91.1% in the experiment on PC-3 prostate. Further, the growth is 84% in the experiment on SK-MEL-5 melanoma, 75.1% in the experiment with UACC-62 melanoma and 105% in the experiment on SK-MEL-28 melanoma.
Regarding `COC(=O)C(Cc1ccccc1)n1cc(COc2nc(Cl)nc(Nc3ccc(Cl)cc3)n2)nn1` (stereo not given), the growth with HCT-15 colon was 91%; in the experiment with HT29 colon, 95.5%; with SNB-75 CNS, 104%; in the experiment on SNB-19 CNS, 98.2%; in the experiment with U251 CNS, 94.1%; in the experiment on PC-3 prostate, 101%. Besides, the growth in the experiment on SK-MEL-5 melanoma was 103%; with UACC-62 melanoma it was 93.1%; in the experiment on SK-MEL-28 melanoma, 107%.
As for `O=C(/C=C/c1ccc2ccccc2c1)Nc1ncc(Cc2ccccc2)s1`, the growth in the experiment with HCT-15 colon is 55.7%; in the experiment with HT29 colon, 69.5%; with SNB-75 CNS, 34.4%; in the experiment with SNB-19 CNS, 69.5%; in the experiment on U251 CNS it was 25.8%; with PC-3 prostate, 71.2%. The growth with SK-MEL-5 melanoma was 92.8%; with UACC-62 melanoma, 59.8%; in the experiment on SK-MEL-28 melanoma, 85%.
Turning to `Cc1cc2nc3c4cc(N)ccc4n(CCN(C)C)c3nc2cc1C`, the growth in the experiment with HCT-15 colon is -24% (active); in the experiment with HT29 colon, 14.3%; with SNB-75 CNS, 20.1%; with SNB-19 CNS, 13.2%; in the experiment with U251 CNS, 16.2%; in the experiment with PC-3 prostate it was 21.8%. Besides, the figures for the growth in the experiment on SK-MEL-5 melanoma, in the experiment on UACC-62 melanoma and with SK-MEL-28 melanoma were 21.8%, 6.43% (active) and 13.3%, respectively.
As for `C/C(=N\NC(=O)C(C)SC(C)C(=O)N/N=C(\C)c1cccnc1)c1cccnc1` (stereo not given), the growth was 102% in the experiment with HCT-15 colon; 94.1% with HT29 colon; 89.7% in the experiment with SNB-75 CNS; 110% in the experiment on SNB-19 CNS; 110% in the experiment with U251 CNS; 101% in the experiment with PC-3 prostate. The growth in the experiment with SK-MEL-5 melanoma is 98.4%; in the experiment with UACC-62 melanoma, 101%; in the experiment with SK-MEL-28 melanoma, 113%.
`Brc1cnc2[nH]cc(-c3nnc(-c4ccccc4)o3)c2c1`: the growth in the experiment on HCT-15 colon is 55%; in the experiment with HT29 colon, 74.8%; with SNB-75 CNS, 66.3%; in the experiment with SNB-19 CNS, 79.5%; with U251 CNS, 74.6%; in the experiment on PC-3 prostate, 77.9%. For the same molecule, the growth with SK-MEL-5 melanoma is 80.4%; with UACC-62 melanoma, 66.9%; in the experiment on SK-MEL-28 melanoma, 90.9%.
In the case of `CCOC(=O)c1ccc2c(c1)[n+](=O)c(C(=O)C1CCCS1)c(C(F)(F)F)n2[O-]` (stereo not given), the growth with HCT-15 colon is -72% (active); in the experiment on HT29 colon, -82.4% (active); in the experiment on SNB-75 CNS it was -100% (active); in the experiment on SNB-19 CNS, -77.4% (active); in the experiment with U251 CNS, -100% (active); with PC-3 prostate it was -75.4% (active). For the same molecule, the results for the growth in the experiment on SK-MEL-5 melanoma, in the experiment on UACC-62 melanoma and with SK-MEL-28 melanoma were -96.9% (active), -80.4% (active) and -93.6% (active), respectively.
Consider `CN(C)CCCC1(c2ccc(F)cc2)OCc2cc(-c3ccc(C(F)(F)F)nc3)ccc21` (stereo not given), for which the growth in the experiment with HCT-15 colon was 78.4%; in the experiment on HT29 colon, 64.8%; in the experiment on SNB-75 CNS, 41.7%; with SNB-19 CNS, 76.7%; with U251 CNS, 57.1%; in the experiment on PC-3 prostate, 68.7%. In addition, the growth was 75.3% with SK-MEL-5 melanoma, 86.1% with UACC-62 melanoma and 81% with SK-MEL-28 melanoma.
As to `COc1ccc2c(c1)C/C(=C\c1cc(-c3ccc4c(c3)OCO4)n[nH]1)C2=O`, the growth in the experiment on HCT-15 colon was 90.3%; with HT29 colon, 127%; with SNB-75 CNS, 55.1%; in the experiment on SNB-19 CNS, 92.5%; with U251 CNS it was 94.8%; with PC-3 prostate it was 71.6%. In addition, the results for the growth with SK-MEL-5 melanoma, in the experiment on UACC-62 melanoma and in the experiment on SK-MEL-28 melanoma were 88.5%, 90.3% and 104%, respectively.
